Laboratory results taken from the supplement of paper PMC10849652.
Of roughly 7,900 targets only a part is listed; those with a hit were picked by preference. About 0.6% of all pairs of compound and target were hits.

These targets were tested with CC(C)C1=C2N=C(C=C(N2N=C1)NCC3=CC=CC=C3)NCCCCCCN (assay: log2 fold change, soluble protein after heating vs DMSO (PISA); higher = thermal stabilisation; K562 cells, 10 uM, 30 min; active = over 0.2 and 3.5 SD of the protein, either way, in both replicates (recomputed)).
Procedure, shortened: (§1)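 K562 cells at 2×10^6 cells/mL were treated for 30 min with 10 μM compound, and aliquots were heated for 3 min over 48°C-58°C before pooling. Extraction used PBS with 0.5% NP-40 at 4°C, and soluble protein was the supernatant after 21,000xg for 90 min, measured by TMTpro 16plex LC-MS/MS with channel sums equalised. Thermal stability values, relative to control samples and from duplicates, are log2 fold changes.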

Chain of UniProt Q9NV70 (Q9NV70 whole entry, looked up): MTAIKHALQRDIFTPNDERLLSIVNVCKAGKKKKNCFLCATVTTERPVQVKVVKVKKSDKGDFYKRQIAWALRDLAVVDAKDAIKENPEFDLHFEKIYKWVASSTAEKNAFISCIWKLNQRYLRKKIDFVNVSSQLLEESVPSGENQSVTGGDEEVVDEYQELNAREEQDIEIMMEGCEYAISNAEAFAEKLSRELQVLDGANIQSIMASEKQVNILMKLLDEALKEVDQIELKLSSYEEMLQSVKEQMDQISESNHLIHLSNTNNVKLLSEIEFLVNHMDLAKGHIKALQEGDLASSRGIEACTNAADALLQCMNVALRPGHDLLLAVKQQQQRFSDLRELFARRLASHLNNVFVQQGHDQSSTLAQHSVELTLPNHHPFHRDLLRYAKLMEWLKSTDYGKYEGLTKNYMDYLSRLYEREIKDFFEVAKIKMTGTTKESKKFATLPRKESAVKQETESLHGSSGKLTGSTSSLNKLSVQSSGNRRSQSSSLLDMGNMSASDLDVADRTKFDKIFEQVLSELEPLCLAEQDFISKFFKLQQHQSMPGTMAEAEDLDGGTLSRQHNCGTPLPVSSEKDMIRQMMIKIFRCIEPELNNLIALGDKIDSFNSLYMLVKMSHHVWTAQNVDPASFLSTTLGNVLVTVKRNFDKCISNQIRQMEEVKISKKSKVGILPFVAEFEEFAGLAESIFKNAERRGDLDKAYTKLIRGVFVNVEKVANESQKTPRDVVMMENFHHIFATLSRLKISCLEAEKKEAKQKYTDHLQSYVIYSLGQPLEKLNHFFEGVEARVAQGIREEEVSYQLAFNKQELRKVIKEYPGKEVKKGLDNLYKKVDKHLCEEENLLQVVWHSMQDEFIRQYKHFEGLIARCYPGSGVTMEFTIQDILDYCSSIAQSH
Chain of UniProt Q99848 (Q99848 whole entry, looked up): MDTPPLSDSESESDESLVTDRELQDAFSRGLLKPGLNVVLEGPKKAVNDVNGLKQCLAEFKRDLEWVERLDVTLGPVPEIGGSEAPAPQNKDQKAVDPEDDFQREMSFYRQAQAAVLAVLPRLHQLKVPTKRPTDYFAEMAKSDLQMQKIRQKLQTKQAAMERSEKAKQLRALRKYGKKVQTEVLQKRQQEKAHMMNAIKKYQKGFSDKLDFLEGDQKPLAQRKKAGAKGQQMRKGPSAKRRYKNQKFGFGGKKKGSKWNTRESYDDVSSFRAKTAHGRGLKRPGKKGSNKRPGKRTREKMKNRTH
Chain of UniProt Q16531 (Q16531 whole entry, looked up): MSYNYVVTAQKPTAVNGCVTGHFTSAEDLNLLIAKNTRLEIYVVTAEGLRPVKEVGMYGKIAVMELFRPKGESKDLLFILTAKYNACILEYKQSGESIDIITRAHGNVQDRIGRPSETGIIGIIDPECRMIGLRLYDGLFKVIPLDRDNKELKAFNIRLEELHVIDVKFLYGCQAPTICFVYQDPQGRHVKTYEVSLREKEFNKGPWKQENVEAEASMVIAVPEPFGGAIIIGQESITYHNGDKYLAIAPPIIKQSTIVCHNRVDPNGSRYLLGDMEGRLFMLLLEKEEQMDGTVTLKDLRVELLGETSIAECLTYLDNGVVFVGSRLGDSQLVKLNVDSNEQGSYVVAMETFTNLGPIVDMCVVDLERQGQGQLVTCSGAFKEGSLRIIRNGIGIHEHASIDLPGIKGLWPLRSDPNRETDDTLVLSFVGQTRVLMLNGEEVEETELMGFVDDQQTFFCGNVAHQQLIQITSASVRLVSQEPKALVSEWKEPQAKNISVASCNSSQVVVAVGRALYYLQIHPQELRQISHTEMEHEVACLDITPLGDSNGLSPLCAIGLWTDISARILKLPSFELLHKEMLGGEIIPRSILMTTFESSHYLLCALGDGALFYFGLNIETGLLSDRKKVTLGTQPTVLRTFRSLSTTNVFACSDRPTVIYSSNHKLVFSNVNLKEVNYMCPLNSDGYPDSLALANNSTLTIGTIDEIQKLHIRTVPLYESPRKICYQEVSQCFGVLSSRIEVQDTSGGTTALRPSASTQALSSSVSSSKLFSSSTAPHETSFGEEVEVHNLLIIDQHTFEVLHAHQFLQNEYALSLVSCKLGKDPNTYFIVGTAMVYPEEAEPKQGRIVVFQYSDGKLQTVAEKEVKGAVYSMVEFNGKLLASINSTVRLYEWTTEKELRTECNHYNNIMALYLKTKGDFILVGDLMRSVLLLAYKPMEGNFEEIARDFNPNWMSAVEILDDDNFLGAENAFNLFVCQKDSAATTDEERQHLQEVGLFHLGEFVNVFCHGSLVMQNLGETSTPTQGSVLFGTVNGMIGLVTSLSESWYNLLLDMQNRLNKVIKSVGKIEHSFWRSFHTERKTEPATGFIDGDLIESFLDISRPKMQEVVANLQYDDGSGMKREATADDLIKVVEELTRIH
Chain of UniProt P98173 (P98173 whole entry, looked up): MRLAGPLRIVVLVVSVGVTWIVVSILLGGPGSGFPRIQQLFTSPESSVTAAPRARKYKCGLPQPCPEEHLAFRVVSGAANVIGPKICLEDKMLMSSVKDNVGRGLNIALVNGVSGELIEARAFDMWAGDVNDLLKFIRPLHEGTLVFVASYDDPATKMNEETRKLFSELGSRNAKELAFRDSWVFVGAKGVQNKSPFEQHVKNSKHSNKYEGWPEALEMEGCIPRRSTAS
Chain of UniProt Q15392 (Q15392 whole entry, looked up): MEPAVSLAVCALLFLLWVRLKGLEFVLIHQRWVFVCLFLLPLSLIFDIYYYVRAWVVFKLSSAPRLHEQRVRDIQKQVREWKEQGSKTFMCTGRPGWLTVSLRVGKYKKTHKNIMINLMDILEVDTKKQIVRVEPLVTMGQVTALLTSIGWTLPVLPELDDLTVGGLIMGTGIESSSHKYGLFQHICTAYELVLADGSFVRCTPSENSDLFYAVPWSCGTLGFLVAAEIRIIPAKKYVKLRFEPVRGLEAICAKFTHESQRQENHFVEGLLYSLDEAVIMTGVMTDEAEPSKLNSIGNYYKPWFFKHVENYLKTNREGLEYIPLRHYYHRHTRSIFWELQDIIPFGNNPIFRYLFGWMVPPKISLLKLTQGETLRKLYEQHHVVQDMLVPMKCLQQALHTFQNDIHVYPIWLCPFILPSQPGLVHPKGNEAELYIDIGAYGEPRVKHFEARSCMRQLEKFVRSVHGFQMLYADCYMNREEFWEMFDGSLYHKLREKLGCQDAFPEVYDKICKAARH
Chain of UniProt O76075 (O76075 whole entry, looked up): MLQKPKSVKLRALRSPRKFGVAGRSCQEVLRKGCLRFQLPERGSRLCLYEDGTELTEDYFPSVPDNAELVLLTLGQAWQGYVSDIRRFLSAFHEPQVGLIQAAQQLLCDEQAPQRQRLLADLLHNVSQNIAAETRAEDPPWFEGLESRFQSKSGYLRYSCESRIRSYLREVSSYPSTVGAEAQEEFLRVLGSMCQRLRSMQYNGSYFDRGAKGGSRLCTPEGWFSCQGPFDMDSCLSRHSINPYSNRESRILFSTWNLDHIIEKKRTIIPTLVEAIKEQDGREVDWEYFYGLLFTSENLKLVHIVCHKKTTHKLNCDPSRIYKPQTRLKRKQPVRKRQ
Chain of UniProt Q9BV94 (Q9BV94 whole entry, looked up): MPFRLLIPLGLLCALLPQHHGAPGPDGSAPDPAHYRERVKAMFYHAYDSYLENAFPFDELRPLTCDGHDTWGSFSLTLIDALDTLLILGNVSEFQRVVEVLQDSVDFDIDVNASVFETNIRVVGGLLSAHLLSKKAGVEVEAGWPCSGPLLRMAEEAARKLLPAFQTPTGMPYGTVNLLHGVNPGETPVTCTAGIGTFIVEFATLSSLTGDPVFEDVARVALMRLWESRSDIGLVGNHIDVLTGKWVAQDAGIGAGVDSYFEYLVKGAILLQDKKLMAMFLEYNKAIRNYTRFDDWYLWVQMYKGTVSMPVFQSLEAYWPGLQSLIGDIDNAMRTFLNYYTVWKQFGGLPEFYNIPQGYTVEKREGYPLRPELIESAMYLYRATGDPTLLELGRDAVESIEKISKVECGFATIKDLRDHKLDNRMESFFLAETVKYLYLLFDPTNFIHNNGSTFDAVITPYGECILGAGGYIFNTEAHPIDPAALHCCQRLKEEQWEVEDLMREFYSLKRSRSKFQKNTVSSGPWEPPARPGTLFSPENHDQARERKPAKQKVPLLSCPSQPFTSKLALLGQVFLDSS
Chain of UniProt Q8NBA8 (Q8NBA8 whole entry, looked up): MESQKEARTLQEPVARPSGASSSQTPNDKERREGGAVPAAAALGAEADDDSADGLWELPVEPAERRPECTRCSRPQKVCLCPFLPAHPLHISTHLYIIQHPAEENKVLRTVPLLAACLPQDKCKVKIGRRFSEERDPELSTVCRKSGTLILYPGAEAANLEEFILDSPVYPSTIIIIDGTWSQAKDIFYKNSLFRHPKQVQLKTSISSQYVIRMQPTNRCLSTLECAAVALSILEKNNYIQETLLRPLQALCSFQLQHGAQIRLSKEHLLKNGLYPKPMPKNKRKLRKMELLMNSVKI
Chain of UniProt Q9UBQ6 (Q9UBQ6 whole entry, looked up): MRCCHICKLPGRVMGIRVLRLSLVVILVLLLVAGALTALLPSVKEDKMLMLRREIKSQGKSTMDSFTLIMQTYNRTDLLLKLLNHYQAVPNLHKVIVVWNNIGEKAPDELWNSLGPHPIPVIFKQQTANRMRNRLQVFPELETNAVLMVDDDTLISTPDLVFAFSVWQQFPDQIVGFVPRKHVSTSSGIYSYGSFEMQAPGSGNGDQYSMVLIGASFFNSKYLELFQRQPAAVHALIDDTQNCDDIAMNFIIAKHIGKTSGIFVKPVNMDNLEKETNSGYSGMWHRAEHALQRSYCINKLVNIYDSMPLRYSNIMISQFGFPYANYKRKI
Chain of UniProt Q9H2P9 (Q9H2P9 whole entry, looked up): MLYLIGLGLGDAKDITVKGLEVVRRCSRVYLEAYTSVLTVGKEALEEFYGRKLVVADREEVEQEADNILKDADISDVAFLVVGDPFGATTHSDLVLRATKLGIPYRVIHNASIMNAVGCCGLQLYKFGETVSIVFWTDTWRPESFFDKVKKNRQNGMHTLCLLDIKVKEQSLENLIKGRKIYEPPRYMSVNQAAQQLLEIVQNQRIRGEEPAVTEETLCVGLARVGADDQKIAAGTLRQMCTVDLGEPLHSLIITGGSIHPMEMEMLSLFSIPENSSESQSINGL

log2 fold change, active:
DNAJC1 (UniProt Q96KC8) -0.462
EXOC6 (UniProt Q8TAG9) -0.397
DDX39A (UniProt O00148) -0.327
EXOC8 (UniProt Q8IYI6) -0.317
DHCR24 (UniProt Q15392) 1.14
EXOC1 (UniProt Q9NV70) -0.419
ELOVL1 (UniProt Q9BW60) -0.628

log2 fold change, inactive:
CTU1 (UniProt Q7Z7A3) -0.052
EIF4E isoform 2 (UniProt P06730) 0.114
DIP2A (UniProt Q14689) -0.023
DBN1 isoform 3 (UniProt Q16643) 0.047
EXTL2 (UniProt Q9UBQ6) 0.01
DDOST (UniProt P39656) -0.081
ERCC6 (UniProt Q03468) -0.015
DYRK1A isoform 2 (UniProt Q13627) -0.254
DBR1 (UniProt Q9UK59) 0.032
EEF1G isoform 2 (UniProt P26641) -0.067
DHFR (UniProt P00374) 0.101
EFL1 (UniProt Q7Z2Z2) -0.103
FAM114A2 (UniProt Q9NRY5) -0.201
DNAAF2 (UniProt Q9NVR5) -0.025
DUS3L (UniProt Q96G46) 0.062
DHPS (UniProt P49366) 0.047
EDEM2 (UniProt Q9BV94) -0.071
DHX16 (UniProt O60231) -0.002
ERCC2 (UniProt P18074) -0.068
DNM2 (UniProt P50570) -0.075
EHBP1L1 (UniProt Q8N3D4) -0.034
FAM118B (UniProt Q9BPY3) -0.145
EBNA1BP2 (UniProt Q99848) 0.213
CUTA isoform 2 (UniProt O60888) 0.038
DFFB (UniProt O76075) 0.066
FAM3A (UniProt P98173) -0.07
DTWD2 (UniProt Q8NBA8) -0.179
DDB1 (UniProt Q16531) 0.071
E2F4 (UniProt Q16254) -0.167
DPH5 isoform 5 (UniProt Q9H2P9) 0.045
CTNNB1 (UniProt P35222) -0.007
FAM50A (UniProt Q14320) 0

What follows are targets tested with CC(C)C[C@@H](C=O)NC(=O)[C@H](CC(C)C)NC(=O)[C@H](CC(C)C)NC(=O)OCc1ccccc1 in the same assay as above.
Procedure, shortened: as §1

log2 fold change, inactive:
CTU1 (UniProt Q7Z7A3) -0.041
DNAJC1 (UniProt Q96KC8) 0.025
EIF4E isoform 2 (UniProt P06730) 0.012
DIP2A (UniProt Q14689) 0.118
DBN1 isoform 3 (UniProt Q16643) -0.02
EXOC6 (UniProt Q8TAG9) 0.042
EXTL2 (UniProt Q9UBQ6) 0.041
DDOST (UniProt P39656) -0.036
DDX39A (UniProt O00148) 0.042
ERCC6 (UniProt Q03468) 0.018
DYRK1A isoform 2 (UniProt Q13627) 0.064
DBR1 (UniProt Q9UK59) -0.026
EEF1G isoform 2 (UniProt P26641) -0.024
DHFR (UniProt P00374) 0.083
EFL1 (UniProt Q7Z2Z2) 0.03
FAM114A2 (UniProt Q9NRY5) 0.004
DNAAF2 (UniProt Q9NVR5) -0.054
EXOC8 (UniProt Q8IYI6) -0.032
DUS3L (UniProt Q96G46) -0.055
DHPS (UniProt P49366) -0.012
EDEM2 (UniProt Q9BV94) 0.065
DHX16 (UniProt O60231) 0.009
ERCC2 (UniProt P18074) 0.03
DHCR24 (UniProt Q15392) 0.022
DNM2 (UniProt P50570) 0.029
EHBP1L1 (UniProt Q8N3D4) 0.05
FAM118B (UniProt Q9BPY3) 0.065
EBNA1BP2 (UniProt Q99848) -0.026
CUTA isoform 2 (UniProt O60888) -0.09
EXOC1 (UniProt Q9NV70) 0.018
DFFB (UniProt O76075) 0.045
ELOVL1 (UniProt Q9BW60) 0.036
FAM3A (UniProt P98173) 0.047
DTWD2 (UniProt Q8NBA8) 0.003
DDB1 (UniProt Q16531) -0.017
E2F4 (UniProt Q16254) 0.038
DPH5 isoform 5 (UniProt Q9H2P9) -0.071
CTNNB1 (UniProt P35222) 0.081
FAM50A (UniProt Q14320) 0.043
